Assay outcomes from PubChem.
AGP1-GFP MLPCN = yeast TOR pathway AGP1-GFP modulation. S. cerevisiae AGP1-GFP multiplex flow cytometry, 3 h; GFP as percent of DMSO wells. GFP response vs DMSO, % at 10 µM. 320,000 compounds, 0.02% hits;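 active = GFP response relative to DMSO above a set limit, near screen average plus 3 SD, cut at about 150% in these data; inconclusive = fewer than 70 cells counted for the yeast strain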;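 note: median GFP channel fluorescence of the gated AGP1 strain per well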
CIT2-GFP yeast = yeast TOR pathway CIT2-GFP modulation; GFP response vs DMSO, % at 10 µM; 320,000 compounds, 0.065% hits; S. cerevisiae CIT2-GFP strain, flow cytometry, 3 h; 100 means same as DMSO wells; AID 2029;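 active = GFP response relative to DMSO above a set limit, near the screen mean plus 3 SD, cut at about 150% in these data; inconclusive = Fewer than 70 cells measured for a yeast strain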;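 note: ratio of well median GFP fluorescence to mean of DMSO wells on the plate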
MEP2 TOR yeast = yeast TOR pathway MEP2-GFP modulation. S. cerevisiae MEP2-GFP strain, flow cytometry GFP, 3 h; 100% = DMSO control level. AID 2016. GFP response vs DMSO, % at 10 µM. 330,000 compounds, 0.51% hits;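 active = GFP response versus DMSO above a set limit, roughly screen mean plus 3 SD, cut at about 180% in these data; inconclusive = fewer than 70 cells counted for a yeast strain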;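 note: median GFP fluorescence of the barcode-gated MEP2-GFP cells per well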
Efflux pump mplx = inhibitors of Candida antifungal efflux pumps expressed in yeast. 330,000 compounds, 0.44% hits. AID 485275. S. cerevisiae Candida pump triplex, Nile Red efflux. inhibition, % at 10 µM;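 active = plate passing quality check with inhibition over a set limit, or well fluorescence over plate mean plus 4 SD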;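 note: Nile Red retained in pooled yeast measured as flow cytometry median fluorescence; higher means more Nile Red kept so more efflux inhibition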
RPL19A TOR yeast = alters RPL19A-GFP fluorescence in TOR pathway yeast screen; S. cerevisiae RPL19A-GFP strain, flow cytometry, 3 h; active compounds read low; percent response vs DMSO, % at 10 µM; 330,000 compounds, 0.3% hits; AID 2025;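 active = percent response vs DMSO below 50%; inconclusive = fewer than 70 events counted for the yeast strain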;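 note: median channel GFP fluorescence of the barcoded RPL19A-GFP strain; lower means less RPL19A-GFP as with rapamycin TOR inhibition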
LAP4-GFP MLPCN = modulators of TOR pathway LAP4-GFP in S. cerevisiae; S. cerevisiae LAP4-GFP multiplex, flow cytometry GFP, 3 h; median GFP as percent of DMSO wells; GFP response vs DMSO, % at 10 µM; 320,000 compounds, 0.34% hits;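 active = GFP response vs DMSO above a set limit, about the screen mean plus 3 SD, cut at about 150% in these data; inconclusive = under 70 cell events counted for the yeast strain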
Numbers stand for hits; . = inactive; ? = inconclusive; / = no result shown; [ ] = another dose, or the depositor's remark. The list is not random: actives were taken first. Their share in the collection is about 1.3%.

SMILES	AGP1-GFP MLPCN	CIT2-GFP yeast	MEP2 TOR yeast	Efflux pump mplx	RPL19A TOR yeast	LAP4-GFP MLPCN
COc1ccc2cc(-c3cc(C(=O)O)c4ccccc4n3)ccc2c1	.	/	308	.	.	.
CC(=O)C1C(=O)CC(C)(O)C(C(C)=O)C1c1ccc(N(C)C)cc1 (stereo not given)	.	.	.	.	.	.
COC(=O)c1cc(NC(=O)CC2CCCC2)cc(C(=O)OC)c1	?	?	.	.	26.9[may fluoresce violet]	.
CCCCn1c(SCC(=O)Nc2sc3c(c2C(N)=O)CCC3)nnc1-c1ccccc1	?	?	252[may fluoresce violet]	.	16[may fluoresce violet]	.
CN1/C(=C/c2cccc[n+]2C)Sc2ccccc21	.	.	.	.	.	.
CCN(CC(=O)Nc1ccc(N2CCOCC2)cc1)C(=O)c1ccc(C#N)cc1	.	.	.	.	.	.
CCOC(=O)c1c(C=O)c2sc(C)cc2n1C	.	.	.	.	.	.
O=C(NCC(=O)N1CCOCC1)c1ccccc1	.	?	211.9[may fluoresce violet]	.	.	.
N#CC1=C(N)OC2=C(CC/C2=C\c2ccccc2Cl)C1c1ccccc1Cl (stereo not given)	.	.	.	.	.	.
N#Cc1c(N)n(-c2cccc(C(=O)O)c2)c2nc3ccccc3nc12	.	?	198[may fluoresce violet]	.	.	.
Cc1noc(C)c1COc1cccc(C(=O)OCC(=O)NCCN2C(=O)CSC2=O)c1	.	.	.	.	.	.
O=C(CN1CCN(S(=O)(=O)c2ccc(Br)cc2)CC1)N/N=C/c1ccncc1	.	.	.	.	.	.
CC(=O)Nc1ccc(C(=O)NNC(=O)CCc2ccccc2)cc1	.	?	250[may fluoresce violet]	.	43[may fluoresce violet]	.
Cc1cc(C)c(C(=O)Cn2cnc3cc([N+](=O)[O-])ccc3c2=O)cc1C	.	.	196	.	.	.
O=C(CSc1nnc(-c2ccccc2)o1)c1ccc2c(c1)OCCO2	?	?	297[may fluoresce violet]	.	/	.
Cc1cccc(C)c1OCc1cc(C(=O)N2CCCCCCC2)no1	.	.	.	.	.	.
O=[N+]([O-])c1cccc(-c2ccc(/C=N/Nc3nc(N4CCCCC4)nc(N4CCCCC4)n3)o2)c1	.	.	.	.	.	151.9
O=S(=O)(Nc1cccnc1)c1cccc(C(F)(F)F)c1	.	.	.	.	.	.
O=C(Nc1ccc(Cl)cc1)c1ccc(S(=O)(=O)N2CCOCC2)cc1	.	.	.	.	.	.
CCCCC(=O)Nc1nn(C)c2nc3c(C)cccc3cc12	?	?	359[may fluoresce violet]	.	42[may fluoresce violet]	.
COCCN(C(=O)COC(=O)CCn1c(C)csc1=O)c1c(N)n(Cc2ccccc2)c(=O)[nH]c1=O	.	.	.	.	.	.
O=C(CN1CCOCC1)Nc1ccc(Cl)cn1	.	.	.	.	.	.
COc1ccc(C(=O)Oc2ccc(/C=N/NC(=O)c3ccccc3OC)cc2[N+](=O)[O-])cc1	.	.	195.4	.	.	.
COc1cc(C(=O)OCC(=O)N2CCCC2)cc(OC)c1OC	/	?	324[may fluoresce violet]	.	47[may fluoresce violet]	.
Cc1c(CN2CCC(n3nccc3NC(=O)C3CC3)CC2)[nH]c2ccccc12	.	.	.	.	.	.
SMILES	AGP1-GFP MLPCN	CIT2-GFP yeast	MEP2 TOR yeast	Efflux pump mplx	RPL19A TOR yeast	LAP4-GFP MLPCN
CN=C1S/C(=C\c2ccc(SC)cc2)C(=O)N1C	.	.	.	.	.	.
Cc1cc(OCC(=O)NCC(c2ccc(F)cc2)N2CCOCC2)ccc1Cl (stereo not given)	.	.	.	.	.	.
CCOc1ccccc1C1N=C(c2ccc(OC)cc2)CC(c2ccccc2O)N1 (stereo not given)	.	.	.	.	.	167.1
COc1ccc(-c2[nH]ncc2N=Nc2cc(C)cc(C)c2)cc1	.	.	.	.	.	.
O=C(Cn1ncc2c3ccccc3n(Cc3ccccc3)c2c1=O)NCCN1CCOCC1	?	?	.	.	29[may fluoresce violet]	.
CCCCCCCC(=O)N/N=C(\C)c1ccc(N)cc1	.	.	.	.	.	.
CCOc1ccc(NC(=S)N2CCC(c3nc4ccccc4[nH]3)CC2)cc1	.	.	.	.	.	.
CCC1CCc2sc(C(=O)NCC(c3ccc(OC)cc3)N3CCOCC3)cc2C1 (stereo not given)	.	.	.	.	.	.
CCCc1cc(=O)n(-c2nc3ccccc3s2)[nH]1	.	.	.	.	.	159
COCCCn1c(=N)c(C(=O)NC2CCCCC2)cc2c(=O)n3ccccc3nc21	?	?	232[may fluoresce violet]	.	.	?
Cc1cc(C)nc(N/N=C/c2sccc2C)n1	.	.	.	.	.	.
Cc1cc(OCC(=O)N(Cc2ccco2)c2c(N)n(Cc3ccccc3)c(=O)[nH]c2=O)ccc1Cl	.	.	.	.	.	.
CCOC(=O)c1ccc(Cl)c(NC(=O)c2cccnc2)c1	.	.	.	.	.	.
Cn1c(=O)c2c(ncn2CC(=O)Nc2ccccc2)n(C)c1=O	/	?	210[may fluoresce violet]	.	.	.
C=CCn1c(SCC(=O)NC(=O)NCC(C)C)nnc1C1CCCCC1	.	/	527[may fluoresce violet]	.	.	.
C=CCNC(=O)c1cc2c(=O)n3cc(C)ccc3nc2nc1NCC1CCCO1 (stereo not given)	?	?	179.5[may fluoresce violet]	.	28.5[may fluoresce violet]	.
Cc1cc(/C=C(\C#N)C(=O)NCCc2c[nH]c3ccccc23)c(C)n1C	.	.	.	.	.	.
O=C(N/N=C/c1ccc(OC(F)F)cc1OC(F)F)c1cccc(S(=O)(=O)N2CCOCC2)c1	.	.	.	.	.	.
CSc1ccc(C#N)cc1NC(=O)c1cccnc1Cl	?	?	336[may fluoresce violet]	.	45[may fluoresce violet]	.
CC(NC(=O)c1cc2c(=O)n3ccccc3nc2n(CC2CCCO2)c1=N)c1ccccc1 (stereo not given)	?	?	207[may fluoresce violet]	.	29[may fluoresce violet]	.
CNC(=O)/C(C#N)=C/c1c(N2CCCCCC2)nc2ccccn2c1=O	.	.	216	.	.	.
O=C(Nc1nc(-c2ccccn2)cs1)c1ccc(-c2ccccc2F)o1	.	?	.	.	.	170[may fluoresce violet]
O=S(=O)(c1ccc(F)cc1)N(CCO)CC(O)Cn1c2ccccc2c2ccccc21 (stereo not given)	.	.	.	.	.	.
CCCn1c(=N)c(C#N)cc2c(=O)n3ccccc3nc21	.	?	298[may fluoresce violet]	.	.	.
COC(=O)Cn1c(=O)c2c(nc(Br)n2Cc2ccccc2Cl)n(C)c1=O	.	?	265.3[may fluoresce violet]	.	36.2[may fluoresce violet]	.
CCCCCOc1ccc(NC(=O)C(=O)NCC2CCCN2CC)cc1 (stereo not given)	.	/	.	.	.	.
O=c1cc(CSc2ccc(Cl)cc2)nc(-c2ccccc2)[nH]1	.	.	.	.	.	.
